# Reference: PubChem BioAssay (Tox21)
# Records with an inconclusive call do not appear. The source made the active and inactive calls. Calls follow the shape of the dose curve; as a rule, active = well fitted activation curve with a large enough effect in the signal ratio in the repeat runs (not every such curve was filed as active); inconclusive = weak or mixed curves; inactive = flat fitted curve, though single readings scatter; the % refers to the signal ratio.
# Experiment: qHTS assay to identify small molecule agonists of the TGF-beta/Smad signaling pathway (AID 1346859)
# Settings: SBE-bla HEK293T, TGF-beta/Smad beta-lactamase reporter, 5 h; series mostly up to 76.8 µM
# Excerpt: U.S. Tox21 Program National Center for Advancing Translational Sciences [NCATS] NIH Chemical Genomics Center [NCGC] U.S. Environmental Protection Agency [EPA] National Institutes of Environmental Health Sciences [NIEHS] National Toxicology Program [NTP] U.S. Food and Drug Administration [FDA] Tox21 Assay Overview: Transforming growth factor beta (TGF-beta) superfamily consists of a large number of structurally related dimeric proteins that act as hormones or local mediators in regulating a wide range of biological functions. This superfamily includes TGF-betas themselves, the bone morphogenetic proteins (BMPs) and the activins. These ligands induce oligomerization of serine/threonine receptor kinases and phosphorylate the cytoplasmic signaling molecules of Smad protein family. CellSensor SBE-bla HEK 293T cell line (Life Technologies, Carlsbad, CA), responsive to TGF-beta was used to screen Tox21 10K compound library for identification of agonists/antagonists of the Smad signaling pathway. This cell line contains a beta-lactamase reporter gene under control of the Smad binding element (SBE) stably integrated into HEK 293T cells.
# Tox21 Assay Protocol Summary: SBE-bla HEK 293T cells were dispensed at 4,000/well in 6 uL of assay medium into black wall/clear-bottom 1536-well plates using a Multidrop Combi (ThermoFisher Scientific, Waltham, MA) dispenser. After the assay plates were incubated at 37 C and 5% CO2 for an overnight, 23 nL of compounds dissolved in DMSO, positive controls or DMSO only was transferred to the assay plate by a Pintool station (Kalypsys, San Diego, CA). The assay plates were incubated at 37 C and 5% CO2 for 5 hr. One uL of LiveBLAzer B/G FRET substrate (Life Technologies) was added using a Flying Reagent Dispenser (Aurora Discovery, San Diego, CA) and the plates were incubated at room temperature for 2 hr. Fluorescence intensity (405 nm excitation, 460 nm and 530 nm emissions) was measured using an Envision plate reader (PerkinElmer, Shelton, CT).
row,SMILES,outcome
1,CCCCCCCCS,inactive
2,CC(C)C[C@H](NC(=O)[C@H](Cc1ccccc1)NC(=O)c1cnccn1)B(O)O,inactive
3,O=[N+]([O-])c1ccccc1CCO,inactive
4,CC(C)=CCC[C@H](C)CCO,inactive
5,C=CC(=O)NC(C)(C)C,inactive
6,C=CC(=O)OCCCCCCCCCC,inactive
7,O=C(O)c1ccc2cc(O)ccc2c1,inactive
8,O=C(O)c1cc(C(=O)O)c(C(=O)O)cc1C(=O)O,inactive
9,Cc1c(Cl)cccc1[N+](=O)[O-],inactive
10,O=C(OCCCCCOC(=O)c1ccccc1)c1ccccc1,inactive
11,C1=COCCC1,inactive
12,CCCCCCC/C=C/C=O,inactive
13,CCc1ccc2c(c1)C(=O)c1ccccc1C2=O,inactive
14,C/C(=C(\CCO)SS/C(CCO)=C(\C)N(C=O)Cc1cnc(C)nc1N)N(C=O)Cc1cnc(C)nc1N,inactive
15,CCC(=O)O[C@]1(C(=O)COC)[C@@H](C)C[C@H]2[C@@H]3CCC4=CC(=O)C=C[C@]4(C)C3(F)[C@@H](O)C[C@@]21C (stereo not given in full),inactive
16,COc1ccc(/C=C/c2cc(OC)cc(=O)o2)cc1,inactive
17,CCCN(C1CCN(C(=O)C2CCNCC2)CC1)[C@@H]1CCc2ccc(OC)cc2C1,inactive
18,CC(C)(C(=O)O)c1ccc(C(O)CCCN2CCC(C(O)(c3ccccc3)c3ccccc3)CC2)cc1 (stereo not given),inactive
19,CCN(CC)CC(=O)OCC(=O)[C@@]1(O)CC[C@H]2[C@@H]3CCC4=CC(=O)CC[C@]4(C)[C@H]3[C@@H](O)C[C@@]21C,inactive
20,CC(Cc1ccccc1)(NC(=O)CN)c1ccccc1 (stereo not given),inactive

row,SMILES,outcome
1,Cc1c(Nc2ncccc2C(=O)O)cccc1C(F)(F)F,inactive
2,O=C(O)c1ccccc1-n1cc(C(=O)O)c(=O)c2cc(Nc3c(F)cc(F)cc3Cl)c(Cl)cc21,inactive
3,Cc1ccc(NC=O)c(C)c1,inactive
4,CCC(CC)C(=O)O,inactive
5,CCCCC(CC)COCCC#N (stereo not given),inactive
6,OCC(O)c1ccccc1 (stereo not given),inactive
7,Cc1cc(C)n(CO)n1,inactive
8,CC1(C)CC(=O)CC(C)(C)N1,inactive
9,CC(O)C(C)O (stereo not given),inactive
10,CCCCOc1ccc(N)cc1,inactive
11,COc1cccc([C@H](O)C2CCN(CCc3ccc(F)cc3)CC2)c1OC,inactive
12,CO[C@@H]1COCC[C@@H]1N[C@@H]1CC[C@@](C(=O)N2CCc3ncc(C(F)(F)F)cc3C2)(C(C)C)C1,inactive
13,CCCCCO,inactive
14,O=[N+]([O-])c1ccc(Cl)cc1Cl,inactive
15,CC(=O)Nc1ccccc1O,inactive
16,O=Cc1ccc([N+](=O)[O-])cc1,inactive
17,NCCOCCOCCN,inactive
18,O=C1c2ccccc2C(=O)C1c1ccc2ccccc2n1,inactive
19,NC(=O)c1ccccc1,inactive
20,CC(C)(O)C(=O)O,inactive
